Data published in PubChem BioAssay.
“And” between values parts separate entries of the source, which are not always exact repeats. Equal values may be shown once. The source made the active and inactive calls.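 How the source made its calls, unless noted: active means compounds whose cell count with miR-34 switched on is under 0.7 times the count with it off; inactive means the rest.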

How the values were obtained:
[1] = stimulators of nuclear beta-catenin in C2C12, primary screen, imaging, WNT3A-conditioned medium, mouse C2C12, NPC library (AID 1117326; in the data active means nuclear beta-catenin stimulation mostly above about 4.2%, no sharp cut-off; inactive means mostly below about 10%); conditions: stronger effect = higher value
[2] = stimulators of insulin release from INS-1E, primary screen, cell-based, 5 mM glucose, NPC library (AID 1117329;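 active means compound raises insulin release from rat beta cells at 5 mM glucose, no numeric limit stated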); conditions: rat INS-1E insulin secretion, at 10 µM, stronger effect = higher value
[3] = growth inhibition of GSK3B-pretreated HCT116 cells – cell-based, CellTiter-Glo, 0.2 to 20 µM (AID 1117336;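 active means compounds lowering colon cancer cell viability after pretreatment blocking the GSK3B kinase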); conditions: HCT116 viability after GSK3B inhibitor, at 20 µM, stronger effect = higher value
[4] = inhibition of endothelial tube formation, primary screen, imaging, VEGF stimulated, CD31 staining, tube area, NPC library (AID 1117340;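 active means compound that reduces growth-factor-driven endothelial tube area in a mixed cell culture, no cutoff stated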); conditions: VEGF-stimulated ADSC/ECFC co-culture, at 10 µM, stronger effect = higher value
[5] = glucagon-like peptide 1 release enhancers, primary assay, NCI-H716 cell line, NPC library (AID 1117341;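 active means compound raises GLP1 secretion from the human gut endocrine cells, with no numeric limit stated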); conditions: NCI-H716 cells, at 10 µM, stronger effect = higher value
[6] = HCT116 colon cancer cell growth inhibition, primary screen, CellTiter-Glo luminescence, NPC library (AID 1117342;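 active means compounds that lower survival of HCT116 colon cancer cells in the luminescence readout, no numeric limit stated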); conditions: at 20 µM (top of the series)
[7] = CellTiter-Glo luminescent readout of SW480 viability loss, NPC library primary (AID 1117343;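 active means compounds that lower viability of the colon cancer cells in the luminescence readout, with no numeric limit stated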); conditions: CellTiter-Glo luminescence; at 20 µM (top of the series) unless noted
[8] = decreased DLD-1 cellular survival, CellTiter-Glo luminescent readout, NPC compound collection, primary HTS (AID 1117346;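 active means compounds that lower survival of DLD-1 colon cancer cells in the luminescence readout, no cutoff given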); conditions: DLD-1 viability, CellTiter-Glo luminescence; at 20 µM (top of the series)
[9] = differential killing of epithelial or mesenchymal cells, primary screen, imaging, PC-3E GFP, TEM4-18 mCherry, co-culture (AID 1345086;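 active means compounds killing one labelled cell type while sparing the other, by normalised counts and ratio limits, not self-fluorescent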;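 on all read-outs here: cells exposed to compound for 72 h before imaging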;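 on red/green cell ratio (normalised): normalised mesenchymal count divided by normalised epithelial count so high means epithelial killing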); conditions: imaging cell counts, at 1 µM; for red/green cell ratio (normalised): actives lie on both sides, counts scaled to control wells, 1 = unselective
[10] = sensitizers of A549 cells to miR-34 induction, primary screen, imaging, A549 dox-inducible miR-34, nuclei and caspase counts (AID 1347080); conditions: A549 miR-34 inducible, Hoechst nuclei count, 48 h
[11] = survival rescue of mitochondrial mutant cells in low glucose, primary screen, MELAS cybrids, Rieske KO mouse fibroblasts, CellTiter-Glo (AID 1508586;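 active means mean z-score across replicates of 1.96 or higher in either the MELAS or the Rieske mutant cell line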;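 further: z relative to plate mean and SD of compound and empty wells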)
[12] = biological target: NAD(+) hydrolase SARM1 (Homo sapiens) (UniProt Q6SZW1); assay: SARM1 TIR NADase inhibitors, cell lysate, NAD-Glo luminescence (AID 1508614;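 active means compound whose remaining NAD level is above about 45 nM, limit read from the data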); conditions: SAM-TIR HEK293T lysate NADase, at 1 µM, stronger effect = higher value
[13] = LFS_MB_P medulloblastoma growth inhibition, cell-based, chromothripsis tumors, cisplatin or BGB combos (AID 1671449; in the data active means inhibition above about 80%;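 further: cells exposed for 96 hours; 0% = vehicle DMSO and 100% = killing by high DMSO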); conditions: LFS_MB_P medulloblastoma cells
[14] = HDN33 neuroblastoma growth inhibition, cell-based, chromothripsis tumors, cisplatin or BGB combos (AID 1671450; in the data active means inhibition above about 80%;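 further: cells exposed to compound for four days; 0% = vehicle DMSO and 100% = cell killing by high DMSO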); conditions: HDN33 neuroblastoma cells, stronger effect = higher value
[15] = ICB984 medulloblastoma cell growth inhibition, synergistic combos for chromothripsis tumors, cisplatin or BGB combos (AID 1671451; call rule not given here;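 further: cells exposed for 96 hours before readout; 0% = vehicle DMSO and 100% = killing by high DMSO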); conditions: ICB984 medulloblastoma cells, drug combinations, stronger effect = higher value
[16] = HTB85 osteosarcoma cell growth inhibition, synergistic combos for chromothripsis tumors, BGB or cisplatin IC20 combos (AID 1671453; in the data active means inhibition above about 80%;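 further: cells exposed for 96 hours before readout; 0% = vehicle DMSO and 100% = high DMSO killing control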); conditions: HTB85 osteosarcoma cells, drug combinations, stronger effect = higher value
[17] = MDA-MB-436 breast carcinoma cell growth inhibition, synergistic combos for chromothripsis tumors, BGB or cisplatin combos (AID 1671458; call rule not given here;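 further: cells exposed for 96 hours; 0% = vehicle DMSO and 100% = killing by high DMSO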); conditions: MDA-MB-436 breast carcinoma growth inhibition, drug combinations, stronger effect = higher value
[18] = measured here: epithelial PC-3E GFP cell survival
[19] = measured here: mesenchymal TEM4-18 mCherry cell survival
[20] = stronger effect = lower value, cell number ratio, induced over uninduced
[21] = measured here: relative caspase fold change +Dox/-Dox
[22] = measured here: total cells with miR-34 induction, stronger effect = lower value
[23] = measured here: total cells without miR-34 induction
[24] = MELAS cybrid survival, CellTiter-Glo 48 h, stronger effect = higher value
[25] = Rieske KO mouse fibroblast survival, CellTiter-Glo 72 h

Chain of NAD(+) hydrolase SARM1 (Homo sapiens) (Q6SZW1 whole entry, looked up): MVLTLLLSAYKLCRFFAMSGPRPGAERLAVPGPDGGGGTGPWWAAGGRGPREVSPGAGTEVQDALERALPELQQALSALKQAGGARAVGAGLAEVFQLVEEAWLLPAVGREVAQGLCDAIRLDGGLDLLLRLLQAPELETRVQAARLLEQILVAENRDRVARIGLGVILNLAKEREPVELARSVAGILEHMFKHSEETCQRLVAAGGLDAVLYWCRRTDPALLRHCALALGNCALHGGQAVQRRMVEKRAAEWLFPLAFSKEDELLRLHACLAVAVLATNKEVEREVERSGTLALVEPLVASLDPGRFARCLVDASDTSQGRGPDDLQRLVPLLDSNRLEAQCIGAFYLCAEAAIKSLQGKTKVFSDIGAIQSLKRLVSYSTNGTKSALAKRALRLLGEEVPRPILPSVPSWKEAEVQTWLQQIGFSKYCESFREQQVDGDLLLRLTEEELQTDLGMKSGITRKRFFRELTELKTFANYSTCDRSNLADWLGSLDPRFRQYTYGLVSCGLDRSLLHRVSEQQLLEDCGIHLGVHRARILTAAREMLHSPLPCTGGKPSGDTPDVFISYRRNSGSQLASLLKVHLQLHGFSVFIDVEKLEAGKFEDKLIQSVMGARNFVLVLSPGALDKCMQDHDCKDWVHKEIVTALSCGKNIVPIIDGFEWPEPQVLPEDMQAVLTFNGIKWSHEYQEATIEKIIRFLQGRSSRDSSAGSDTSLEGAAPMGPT

**Q.** What does the source list for `O=C1Cc2cc(CCN3CCN(c4nsc5ccccc45)CC3)c(Cl)cc2N1`?
**A.** nuclear beta-catenin stimulation ([1]; at 10 µM): 0.7% (inactive); nuclear beta-catenin stimulation ([1]; stimulation, at 2 µM): 0.6%; insulin secretion stimulation [2]: 0.65% (inactive); viability decrease [3]: 117% (active); tube area decrease [4]: 22.4% (inactive); GLP1 secretion stimulation [5]: 2.9% (inactive); inhibition of viability [6]: 124% (active); viability decrease (inhibition) [7]: 91.1% (active); viability decrease (inhibition) [8]: 101% (active); red/green cell ratio (normalised) [9]: 0.94 (inactive); normalised cell number [9, 18]: 1.17; normalised cell number [9, 19]: 1.1; fold change [10, 20]: 0.799 (inactive) and 0.929 (inactive) and 0.946 (inactive); fold change [10, 21]: 1.72 and 0.693 and 2.86; cell count [10, 22]: 4490 and 6730 and 8460; cell count [10, 23]: 5620 and 7240 and 8940; z-score [11, 24]: -0.541 (inactive) and 0.954 (inactive); z-score [11, 25]: 1.41 and -0.174; remaining NAD [12]: 10 nM (inactive)

**Q.** With `O=[N+]([O-])c1ccc(O)c2ncccc12` as the molecule, how does the nuclear beta-catenin stimulation ([1]; at 10 µM) read?
**A.** 45.6% (active)

**Q.** What about the nuclear beta-catenin stimulation ([1]; stimulation, at 2 µM) of the same molecule?
**A.** 1.9%

**Q.** And the insulin secretion stimulation [2]?
**A.** -1.1% (inactive)

**Q.** What about the viability decrease [3] of the same molecule?
**A.** 95.8% (active)

**Q.** What about the tube area decrease [4] of the same molecule?
**A.** 102% (active)

**Q.** What about the GLP1 secretion stimulation [5] of the same molecule?
**A.** -11.4% (inactive)

**Q.** What about the inhibition of viability [6] of the same molecule?
**A.** 76.5% (active)

**Q.** And the viability decrease (inhibition) [7]?
**A.** 112% (active)

**Q.** And the viability decrease (inhibition) [8]?
**A.** 80.7% (active)

**Q.** And the red/green cell ratio (normalised) [9]?
**A.** 0.89 (inactive)

**Q.** And the normalised cell number [9, 18]?
**A.** 1.07

**Q.** What about the normalised cell number [9, 19] of the same molecule?
**A.** 0.95

**Q.** What about the fold change [10, 20] of the same molecule?
**A.** 0.979 (inactive)

**Q.** What about the fold change [10, 21] of the same molecule?
**A.** 0.972

**Q.** What about the cell count [10, 22] of the same molecule?
**A.** 2410

**Q.** And the cell count [10, 23]?
**A.** 2460

**Q.** What about the remaining NAD [12] of the same molecule?
**A.** 10 nM (inactive)

**Q.** For `O=C(O)c1cc(=O)[nH]c(=O)[nH]1`, which nuclear beta-catenin stimulation ([1]; at 10 µM) is on record?
**A.** 2.7% (inactive)

**Q.** And the nuclear beta-catenin stimulation ([1]; stimulation, at 2 µM)?
**A.** 1.2%

**Q.** What about the insulin secretion stimulation [2] of the same molecule?
**A.** -0.7% (inactive)

**Q.** And the viability decrease [3]?
**A.** 0.3% (inactive)

**Q.** What about the tube area decrease [4] of the same molecule?
**A.** -4.9% (inactive)

**Q.** And the GLP1 secretion stimulation [5]?
**A.** 2.6% (inactive)

**Q.** What about the inhibition of viability [6] of the same molecule?
**A.** 1.8% (inactive)

**Q.** And the viability decrease (inhibition) [7]?
**A.** 18.7% (inactive)

**Q.** What about the viability decrease (inhibition) [8] of the same molecule?
**A.** 0.25% (inactive)

**Q.** And the red/green cell ratio (normalised) [9]?
**A.** 0.81 (inactive)

**Q.** And the normalised cell number [9, 18]?
**A.** 1.22

**Q.** And the normalised cell number [9, 19]?
**A.** 0.99

**Q.** And the fold change [10, 20]?
**A.** 0.909 (inactive) and 0.91 (inactive)

**Q.** What about the fold change [10, 21] of the same molecule?
**A.** 0.683 and 0.794

**Q.** And the cell count [10, 22]?
**A.** 8860 and 8140

**Q.** What about the cell count [10, 23] of the same molecule?
**A.** 9750 and 8950

**Q.** And the z-score [11, 24]?
**A.** -0.414 (inactive)

**Q.** What about the z-score [11, 25] of the same molecule?
**A.** -0.146

**Q.** What about the remaining NAD [12] of the same molecule?
**A.** 10 nM (inactive)

**Q.** What about the inhibition ([13]; at 0.5 µM, stronger effect = higher value) of the same molecule?
**A.** -14.8% (inactive) and 6.04% (inactive)

**Q.** What about the inhibition ([13]; measured here: combination with BGB IC20, at 0.005 µM) of the same molecule?
**A.** -3.6% and -6.88%

**Q.** What about the inhibition ([13]; measured here: combination with BGB IC40, at 0.005 µM) of the same molecule?
**A.** 28.3% and -31.4%

**Q.** What about the inhibition ([13]; measured here: combination with BGB IC40, at 0.05 µM) of the same molecule?
**A.** -7.85% and -7.79%

**Q.** And the inhibition ([13]; measured here: combination with cisplatin, at 0.5 µM, stronger effect = higher value)?
**A.** -24.1% and -4.55%

**Q.** And the inhibition ([13]; measured here: combination with cisplatin, at 5 µM, stronger effect = higher value)?
**A.** -5.53% and -40.7%

**Q.** What about the inhibition ([14]; BGB combo, at 5 µM) of the same molecule?
**A.** 13.5% and -51.1%

**Q.** And the inhibition ([14]; at 0.5 µM)?
**A.** 15.1% (inactive) and -24.6% (inactive)

**Q.** What about the inhibition ([14]; cisplatin combo, at 5 µM) of the same molecule?
**A.** 14.4% and -17.2%

**Q.** And the inhibition ([14]; measured here: with BGB IC20 combination, at 0.5 µM)?
**A.** 10.5% and -14.2%

**Q.** What about the inhibition ([14]; measured here: with cisplatin IC20 combination, at 0.5 µM) of the same molecule?
**A.** 24.7% and -33.5%

**Q.** What about the inhibition ([14]; single agent, at 5 µM) of the same molecule?
**A.** 12.4% and -40.1%

**Q.** And the inhibition ([15]; BGB IC20 combo, at 0.005 µM)?
**A.** -7.3% and -18.5%

**Q.** What about the inhibition ([15]; BGB IC40 combo, at 0.005 µM) of the same molecule?
**A.** -15.2% and -60.1%

**Q.** What about the inhibition ([15]; BGB IC40 combo, at 0.05 µM) of the same molecule?
**A.** 9.75% and -38.4%

**Q.** And the inhibition ([15]; at 0.5 µM)?
**A.** 7.77% (inactive) and -27.4% (inactive)

**Q.** And the inhibition ([15]; cisplatin combo, at 0.05 µM)?
**A.** 9.75% and -43.9%

**Q.** What about the inhibition ([15]; cisplatin combo, at 0.5 µM) of the same molecule?
**A.** -1.72% and -34.4%

**Q.** What about the inhibition ([15]; cisplatin combo, at 5 µM) of the same molecule?
**A.** 27.1% and -45.2%

**Q.** And the inhibition ([15]; measured here: 5 uM single agent, at 5 µM)?
**A.** 8.32% and 10.3%

**Q.** And the inhibition ([16]; at 0.5 µM)?
**A.** 5.03% (inactive) and -15.1% (inactive)

**Q.** What about the inhibition ([16]; measured here: with BGB IC20, at 0.5 µM) of the same molecule?
**A.** -2.41% and -19.2%

**Q.** And the inhibition ([16]; measured here: with BGB IC20, at 5 µM)?
**A.** 15.1% and -5.19%

**Q.** What about the inhibition ([16]; measured here: with cisplatin IC20, at 0.5 µM) of the same molecule?
**A.** 6.2% and -21.8%

**Q.** And the inhibition ([16]; measured here: with cisplatin IC20, at 5 µM)?
**A.** 13% and -19.1%

**Q.** And the inhibition ([16]; single agent, at 5 µM)?
**A.** 16% and -13.4%

**Q.** What about the inhibition ([17]; at 0.5 µM) of the same molecule?
**A.** 2.87% (inactive) and -29.1% (inactive)

**Q.** What about the inhibition ([17]; measured here: BGB combination, at 0.5 µM) of the same molecule?
**A.** 7.16% and -31.6%

**Q.** What about the inhibition ([17]; measured here: BGB combination, at 5 µM) of the same molecule?
**A.** 4.32% and -38.3%

**Q.** What about the inhibition ([17]; measured here: cisplatin combination, at 0.5 µM) of the same molecule?
**A.** -8.53% and -32.8%

**Q.** What about the inhibition ([17]; measured here: cisplatin combination, at 5 µM) of the same molecule?
**A.** 21.8% and -35.6%
